Among all 340,000 compounds or so, about 6,900 (2%) were called active. Rule as the data show it: active = inhibition above about 30%; inactive = below that, where a call was filed. This excerpt belongs to a sample that is enriched for actives.
These compounds were tested against D(2) dopamine receptor (Homo sapiens) (UniProt P14416) (assay: HTS Assay for Allosteric Antagonists of the Human D2 Dopamine Receptor: Primary Screen for Antagonists). Settings: HEK293 TREx D2 cells, calcium flux, dopamine EC80; at 10 µM; active compounds read high.
D(2) dopamine receptor (Homo sapiens), sequence (P14416 whole entry, looked up): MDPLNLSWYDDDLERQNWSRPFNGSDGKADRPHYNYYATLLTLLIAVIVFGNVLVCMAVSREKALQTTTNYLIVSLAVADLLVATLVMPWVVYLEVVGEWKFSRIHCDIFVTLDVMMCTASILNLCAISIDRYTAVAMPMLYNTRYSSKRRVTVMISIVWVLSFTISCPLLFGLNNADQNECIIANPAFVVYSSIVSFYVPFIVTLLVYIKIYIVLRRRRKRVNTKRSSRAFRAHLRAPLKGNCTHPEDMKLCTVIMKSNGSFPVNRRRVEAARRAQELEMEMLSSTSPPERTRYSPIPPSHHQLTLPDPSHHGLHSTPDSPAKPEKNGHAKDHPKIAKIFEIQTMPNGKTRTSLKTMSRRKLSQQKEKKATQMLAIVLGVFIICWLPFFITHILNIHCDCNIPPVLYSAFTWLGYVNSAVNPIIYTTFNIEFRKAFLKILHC
In short: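 Inhibition of EC80 dopamine-driven calcium flux, recorded kinetically, defines activity here; cells are a tetracycline-induced HEK293 T-REx line expressing force-coupled D2.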
Also: 0% is about no effect.

inhibition, active:
O=[N+]([O-])c1ccccc1/C=C/CN1CCCC(CO)C1 (stereo not given) 35.4%
CCN1CCN(c2nc(Nc3cccc(F)c3)nc(N)c2[N+](=O)[O-])CC1 73.4%
CC(C)c1ccc(OCC(O)CN2CCN(c3ccccn3)CC2)cc1 (stereo not given) 74.5%
Cc1cc(OCCN2CCCC2)cc(C(C)C)c1 46.1%
CN(CCC(=O)Nc1cc(S(=O)(=O)N(C)C)ccc1Cl)CC(=O)Nc1ccc(F)cc1 50.6%
COc1ccccc1-c1cc(C(=O)NCCCn2ccnc2)no1 45.9%
COC(=O)CNS(=O)(=O)c1ccc(Cc2ccc(S(=O)(=O)NCC(=O)OC)cc2)cc1 41.3%
Cc1ccc2oc(=O)c3cnn(CC(=O)N(Cc4ccco4)C4CCCCC4)c3c2c1 32.4%

inhibition, inactive:
CC(C)(COC(=O)Nc1ccccc1)COC(=O)Nc1ccccc1 -9.72%
O=C(Nc1ccccc1C(=O)Nc1ccncc1)c1ccc([N+](=O)[O-])cc1 -16%
Cc1ccc(CN2CC(C(=O)N3CCN(S(=O)(=O)c4ccccc4)CC3)CC2=O)cc1 (stereo not given) -4.27%
CCOc1ccc(CCNC(=O)COC(=O)CCS(=O)(=O)c2ccc(C)cc2)cc1OCC -15.8%
O=C(c1cc2sccc2n1Cc1ccc(F)cc1)N1CCc2ccccc21 -20.3%
Cc1cc(C)c(S(=O)(=O)N2CCC(C(=O)OCc3c(C)noc3C)CC2)c(C)c1 7.04%
CC[C@H](C)C(=O)N[C@H]1CCCN1C(=O)/C=C/c1ccccc1 3.07%
CCN(c1ccccc1)S(=O)(=O)c1cccc(C(=O)NCc2ccccc2CN2CCOCC2)c1 -43%
O=C(NC1CCCCC1)N1CCc2[nH]c3ccccc3c2C1 -14.3%
Cc1ccc2[nH]c3c(c2c1)CN(C(=O)CN1CCN(c2ccccc2)CC1)CC3 4.69%
CC(C)(CNC(=O)CNC(=O)C1CCCCC1)N1CCOCC1 -45.4%
CC(C)(C)OC(=O)NCCCCCNC(=O)c1nc[nH]c1C(=O)NCc1ccccc1 7.02%
Cc1ccc(-c2cc(C(=O)NC3CCN(Cc4ccccc4)CC3)c3ccccc3n2)cc1 -27.8%
O=C(C(c1ccccc1)c1ccccc1)N1CCN(CC(O)COc2ccccc2)CC1 (stereo not given) 19.3%
Cc1cc(=O)oc2c3c(cc(OCC(=O)N[C@H](C(=O)O)c4ccccc4)c12)OC(C)(C)CC3 3.15%
Cc1cccc(C)c1NC(=O)COC(=O)c1c(C)nn(-c2ccccc2)c1C 1.57%
O=C(CCc1c[nH]c2ccccc12)NCCOc1ccccc1 12.3%
CC(C)(C)c1ccc(S(=O)(=O)N2CCN(C(=O)c3ccc4c(c3)C(=O)N(Cc3ccncc3)C4=O)CC2)cc1 -6.14%
C=C1CCC(N(O)c2cc(C)on2)C(=C)CCC2C1CC2(C)C (stereo not given) -0.609%
O=C1C=C(c2cccc(Cl)c2O)C[C@@H](c2ccc(F)cc2)C1 6%
CCCc1nc2ccccc2c(C(=O)OCC(=O)c2ccc3c(c2)NC(=O)CO3)c1CC -8.13%
O=C(NC1CCN(Cc2ccccc2)CC1)c1c(F)cccc1F 24.1%
COC(c1ccccc1)c1nnc(CCC(=O)N2CCN(CCOc3ccccc3)CC2)o1 (stereo not given) -8.4%
O=C(Cc1ccc(Cl)cc1)NC1CCS(=O)(=O)C1 (stereo not given) -2.94%
O=C(c1cccc(C(=O)N2CCN(c3ccc(F)cc3)CC2)c1)N1CCN(c2ccc(F)cc2)CC1 19.6%
CN(CCOc1ccccc1)C(=O)c1cc(-c2ccco2)nc2ccccc12 3.66%
CCOC(=O)Nc1ccc(S(=O)(=O)N(C)C(C)C)cc1 2.07%
Cc1cc(F)ccc1NC(=S)NCCc1ccccc1 -0.203%
CCC1(CC)Cc2ccccc2-c2nc3ccccc3c(=O)n21 5.55%
CN1C(=O)/C(=C\c2ccc(-c3ccccc3)o2)SC1=S 16.2%
CC(C)C(=O)Nc1c2c(nn1-c1ccccc1)CSC2 7.83%
COc1ccc(NS(=O)(=O)c2cc(NC(=O)COc3ccccc3F)ccc2OC)cc1 -11%

Source: PubChem BioAssay AID485344 (National Center for Advancing Translational Sciences (NCATS), 2010)
